# Experimental data from the supplement of paper PMC8728848.
# This is one part of a sample in which the strongest signals are shown more often than they occur.
# B1: NanI (Corynebacterium diphtheriae), C6JSW7 (protein)
# chain: MTNTLESNPMTTTTGALTITFATTCDGPLAHIPHHLDLNIIHGRIQGTTAHRRIDAEDPDGLDDGLPHHLCLSVDTTGTHLFIDGYEAFSTTQTEWFDTSELTLNPHGDLTIIDHQILNHAPTPRQARNLAPAAEPLVWFAGSHLSTRDTQRISHLTHGSLRLLMKTRGTGQGGVAFQAHTINGDLTLEIIDGTLIFSVRCHDEDYVRITAPGRWDDGQIYDVVIVCGRGATDIYVDGQQLIHSPGAAFFNDLSGELSVHIGTAASGVRLFGEVQSGMIYPHVFNHHQVQRLATVEPIATQALFDCLLDGAQSYRIPSLITTDSGVIIAGADKRVSIANDAPNDIDFVLRRSVDGGRTWQPPRTILQLPDTACVTDSVLLQDHTTGRIFAFLDQFPAGIGQPNAAFGTGFDADGNRIGHFADGSTCTMPREVDQLEASFFSDPHTAPPGIVFQHPSCHLWMLTSDDDGLTWSTPRDLTPDVKEEWMRFCGTSPGNGIQLQRDTHAGRLLIPMYYTKGDQFFAAALYSDDHGDTWHRGESPDLEMYESTLVEASDGSVLLWARNQHPSGAVAHARSTDGGHSWSQVTFNPNVPEIFSQPNALRVTNPDGIIFANASQLLPFRGRGVLRMSTNDGASWQHNRVFNPRHYVYQCMTQLPDGSIGLLWEREMQGLFFSIIPMTWIMQGYAL
# Columns and labels:
# Assay in all cases: glycan array binding signal (z-score within array); higher = stronger binding
# Conditions in all cases: glycan notation: IUPAC condensed, linker removed
# [1] = biological target: Fuc(a1-2)Gal(b1-3)GlcNAc(b1-3)[Fuc(a1-3)[Gal(b1-4)]GlcNAc(b1-6)]Gal(b1-4)Glc
# Method in brief: (§1)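 The Consortium for Functional Glycomics database supplied 3228 glycan arrays, of which those lacking an available protein sequence were dropped. The binding signal, a within-array Z-score, was averaged across arrays of the same protein sequence and across linkers. Negative scores can be read as non-binding.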
# [2] = biological target: Fuc(a1-2)Gal(b1-3)GlcNAc(b1-3)[Neu5Ac(a2-6)Gal(b1-4)GlcNAc(b1-6)]Gal(b1-4)Glc
# Method in brief: as §1
# [3] = biological target: Fuc(a1-2)Gal(b1-4)[Fuc(a1-3)]GlcNAc(b1-3)GalNAc
# Method in brief: as §1
# [4] = biological target: Fuc(a1-2)[Gal(a1-3)]Gal(b1-3)GlcNAc(b1-2)Man(a1-3)[Fuc(a1-2)[Gal(a1-3)]Gal(b1-3)GlcNAc(b1-2)Man(a1-6)]Man(b1-4)GlcNAc(b1-4)[Fuc(a1-6)]GlcNAc
# Method in brief: as §1
# [5] = biological target: Fuc(a1-2)[GalNAc(a1-3)]Gal(b1-4)[Fuc(a1-3)]GlcNAc(b1-3)GalNAc
# Method in brief: as §1
# [6] = biological target: Fuc(a1-2)[GalNAc(a1-4)]Gal(b1-4)GlcNAc
# Method in brief: as §1
# [7] = biological target: Fuc(a1-3)[Gal(b1-4)]GlcNAc(b1-2)Man(a1-3)[Fuc(a1-3)[Gal(b1-4)]GlcNAc(b1-2)Man(a1-6)]Man(b1-4)GlcNAc(b1-4)[Fuc(a1-6)]GlcNAc
# Method in brief: as §1
# [8] = biological target: Fuc(a1-3)[Gal(b1-4)]GlcNAc(b1-6)GalNAc
# Method in brief: as §1
# [9] = biological target: Gal(a1-3)Fuc(a1-2)Gal(b1-4)GlcNAc(b1-3)[Gal(a1-3)Fuc(a1-2)Gal(b1-4)GlcNAc(b1-6)]GalNAc
# Method in brief: as §1
# [10] = biological target: Gal(a1-3)Gal(b1-4)[Fuc(a1-3)]GlcNAc
# Method in brief: as §1
# Gal(a1-3)GalNAc = biological target: Gal(a1-3)GalNAc
# Method in brief: as §1
# [11] = biological target: Gal(b1-4)GlcNAc(b1-2)Man(a1-3)[Gal(b1-4)GlcNAc(b1-2)Man(a1-6)]Man(b1-4)GlcNAc(b1-4)[Fuc(a1-6)]GlcNAc
# Method in brief: as §1
# [12] = biological target: Gal(b1-4)GlcNAc(b1-2)[Gal(b1-4)GlcNAc(b1-6)]Man(a1-6)[Gal(b1-4)GlcNAc(b1-2)Man(a1-3)]Man(b1-4)GlcNAc(b1-4)GlcNAc
# Method in brief: as §1
# [13] = biological target: Gal(b1-4)GlcNAc(b1-3)Gal(b1-4)GlcNAc
# Method in brief: as §1
# Gal(b1-6)Gal = biological target: Gal(b1-6)Gal
# Method in brief: as §1
# [14] = biological target: Gal3S(b1-4)[Fuc(a1-3)]Glc6S
# Method in brief: as §1
# Gal4S(b1-4)GlcNAc = biological target: Gal4S(b1-4)GlcNAc
# Method in brief: as §1
# Gal6S(b1-4)Glc = biological target: Gal6S(b1-4)Glc
# Method in brief: as §1
# Gal6S(b1-4)GlcNAc = biological target: Gal6S(b1-4)GlcNAc
# Method in brief: as §1
# Glc(a1-4)Glc = biological target: Glc(a1-4)Glc
# Method in brief: as §1
# [15] = biological target: GlcNAc(a1-4)Gal(b1-3)GlcNAc
# Method in brief: as §1
# [16] = biological target: GlcNAc(a1-4)Gal(b1-4)GlcNAc(b1-3)Gal(b1-4)GlcNAc
# Method in brief: as §1
# [17] = biological target: GlcNAc(a1-4)Gal(b1-4)GlcNAc(b1-3)Gal(b1-4)[Fuc(a1-3)]GlcNAc(b1-3)Gal(b1-4)[Fuc(a1-3)]GlcNAc
# Method in brief: as §1
# [18] = biological target: GlcNAc(b1-3)[GlcNAc(b1-6)]GalNAc
# Method in brief: as §1
# Kdn(a2-3)Gal(b1-3)GlcNAc = biological target: Kdn(a2-3)Gal(b1-3)GlcNAc
# Method in brief: as §1
# [19] = biological target: Man(a1-2)Man(a1-3)[Man(a1-2)Man(a1-6)]Man(a1-6)[Man(a1-2)Man(a1-2)Man(a1-3)]Man
# Method in brief: as §1
# [20] = biological target: Man(a1-2)Man(a1-3)[Man(a1-2)Man(a1-6)]Man(a1-6)[Man(a1-2)Man(a1-2)Man(a1-3)]Man(b1-4)GlcNAc(b1-4)GlcNAc
# Method in brief: as §1
# [21] = biological target: Man(a1-2)Man(a1-6)[Man(a1-3)]Man(a1-6)[Man(a1-2)Man(a1-2)Man(a1-3)]Man(b1-4)GlcNAc(b1-4)GlcNAc
# Method in brief: as §1
# [22] = biological target: Neu5Ac(a2-3)Gal(b1-3)GlcNAc(b1-3)GalNAc
# Method in brief: as §1
# [23] = biological target: Neu5Ac(a2-3)Gal(b1-4)[Fuc(a1-3)]GlcNAc(b1-3)GalNAc
# Method in brief: as §1
# [24] = biological target: Neu5Ac(a2-3)Gal6S(b1-4)[Fuc(a1-3)]GlcNAc
# Method in brief: as §1
# [25] = biological target: Neu5Ac(a2-6)Gal(b1-4)GlcNAc(b1-2)Man(a1-3)[Neu5Ac(a2-6)Gal(b1-4)GlcNAc(b1-2)Man(a1-6)]Man(b1-4)GlcNAc(b1-4)GlcNAc
# Method in brief: as §1
# [26] = biological target: Neu5Ac(a2-6)Gal(b1-4)GlcNAc(b1-2)Man(a1-6)Man(b1-4)GlcNAc(b1-4)GlcNAc
# Method in brief: as §1
# [27] = biological target: Neu5Ac(a2-6)GlcNAc(b1-4)GlcNAc
# Method in brief: as §1
# [28] = biological target: Neu5Ac(a2-6)GlcNAc(b1-4)GlcNAc(b1-4)GlcNAc
# Method in brief: as §1
# [29] = biological target: Neu5Ac9Ac(a2-3)Gal(b1-4)GlcNAc
# Method in brief: as §1
binder,measurement,setting,value
B1,glycan array binding signal (z-score),[1],0.007
same,glycan array binding signal (z-score),[2],0.292
same,glycan array binding signal (z-score),[3],6.81
same,glycan array binding signal (z-score),[4],0.442
same,glycan array binding signal (z-score),[5],3.26
same,glycan array binding signal (z-score),[6],-0.77
same,glycan array binding signal (z-score),[7],4.32
same,glycan array binding signal (z-score),[8],3.36
same,glycan array binding signal (z-score),[9],0.813
same,glycan array binding signal (z-score),[10],-1.04
same,glycan array binding signal (z-score),Gal(a1-3)GalNAc,-0.16
same,glycan array binding signal (z-score),[11],0.309
same,glycan array binding signal (z-score),[12],8.52
same,glycan array binding signal (z-score),[13],-0.586
same,glycan array binding signal (z-score),Gal(b1-6)Gal,0.892
same,glycan array binding signal (z-score),[14],-0.197
same,glycan array binding signal (z-score),Gal4S(b1-4)GlcNAc,-0.503
same,glycan array binding signal (z-score),Gal6S(b1-4)Glc,-0.205
same,glycan array binding signal (z-score),Gal6S(b1-4)GlcNAc,-0.815
same,glycan array binding signal (z-score),Glc(a1-4)Glc,-0.173
same,glycan array binding signal (z-score),[15],-0.205
same,glycan array binding signal (z-score),[16],4.05
same,glycan array binding signal (z-score),[17],9.15
same,glycan array binding signal (z-score),[18],-0.477
same,glycan array binding signal (z-score),Kdn(a2-3)Gal(b1-3)GlcNAc,0.075
same,glycan array binding signal (z-score),[19],0.157
same,glycan array binding signal (z-score),[20],-0.074
same,glycan array binding signal (z-score),[21],1.28
same,glycan array binding signal (z-score),[22],-0.319
same,glycan array binding signal (z-score),[23],3.03
same,glycan array binding signal (z-score),[24],-0.34
same,glycan array binding signal (z-score),[25],0.411
same,glycan array binding signal (z-score),[26],-0.415
same,glycan array binding signal (z-score),[27],0.019
same,glycan array binding signal (z-score),[28],-0.157
same,glycan array binding signal (z-score),[29],-0.533
